Hits are enriched below; roughly 0.24% of the tested compounds scored in any of these assays.
hcGAS lum = Primary biochemical luminescence assay for human cyclic GMP-AMP synthase inhibitors | Q8N884 | recombinant h-cGAS, ATP depletion, Kinase-Glo luminescence | inhibition, % at 12.5 µM | actives 0.081% (n = 290,000) | AID 1259398, 2018;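 further: 0% = vehicle reaction and 100% = reaction without DNA for no activity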
mcGAS lum = cyclic GMP-AMP synthase inhibitors, mouse, primary biochemical chemiluminescence | Q8C6L5 | recombinant cGAS, Kinase-Glo ATP depletion luminescence | inhibition, % at 12.5 µM | actives 0.15% (n = 160,000) | AID 1259399, 2018;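 further: 0% = negative control wells and 100% = reference inhibitor with no enzyme activity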
Target sequence (Q8C6L5 whole entry, looked up): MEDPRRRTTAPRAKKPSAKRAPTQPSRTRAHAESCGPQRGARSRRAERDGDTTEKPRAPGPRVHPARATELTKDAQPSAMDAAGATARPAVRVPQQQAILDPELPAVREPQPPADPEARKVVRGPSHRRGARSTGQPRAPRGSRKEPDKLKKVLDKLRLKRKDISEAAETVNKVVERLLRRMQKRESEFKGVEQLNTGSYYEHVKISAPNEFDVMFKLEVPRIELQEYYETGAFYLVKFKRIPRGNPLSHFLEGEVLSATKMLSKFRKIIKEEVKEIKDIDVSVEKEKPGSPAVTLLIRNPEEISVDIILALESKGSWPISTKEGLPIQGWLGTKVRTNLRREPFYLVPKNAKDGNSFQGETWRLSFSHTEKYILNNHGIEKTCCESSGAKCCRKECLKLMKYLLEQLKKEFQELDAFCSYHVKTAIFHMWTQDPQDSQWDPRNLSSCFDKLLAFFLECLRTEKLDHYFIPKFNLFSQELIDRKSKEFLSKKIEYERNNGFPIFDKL
NPYLR7 ag = agonists of mosquito NPYLR7 receptor, primary screen, cell-based, Aedes aegypti, calcium fluorescence, mosquito biting behavior; actives 0.15% (n = 270,000); activation, % at 10 µM; Aedes aegypti neuropeptide Y-like receptor 7 (NPYLR7); AID 1259423, 2018; HEK293T NPYLR7/Galpha15, GCaMP6s calcium fluorescence; in the data active means activation above about 40%;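 further: 0% = vehicle and 100% = reference agonist at the receptor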
* hit, by the source's call; . = no result given; ! = not active in a repeat. Unless noted, no stated cut-off is given here; in the data, active means inhibition above about 40%; inactive means the rest.

SMILES	hcGAS lum	mcGAS lum	NPYLR7 ag
COc1ccccc1C=C1Oc2cc(O)ccc2C1=O	-5.3	.	17.4
COc1ccc(CCN2COc3ccc4c(c3C2)O/C(=C\c2cccnc2)C4=O)cc1	-2.4	-8.0	46.0*
CCC(C)N(Cc1ccsc1)Cc1nc[nH]c1C (configuration not stated)	-2.2	-18.5	3.1
CC(C)Cc1cc(C(=O)N2CCc3nc[nH]c3C2)n(C)n1	-5.4	-8.8	.
O=C(C1CCOC1)N1CCC(n2nc(-c3ccccc3)cc2-c2ccccc2)CC1 (configuration not stated)	-1.7	-7.2	25.6
CN(Cc1cc(C(C)(C)C)n[nH]1)c1nc(CCN)nc2ccccc12	-5.9	.	.
CCOC(=O)c1cc(O)c(C(=O)OCC)s1	-2.9	-4.0	62.4*!
Cc1ccc(Nc2nc(NCCN(C)C)nc3nccnc23)c(C)c1	-6.6	.	9.2
Cc1ccccc1C1CCCN1C(=O)C(C)(C)NC(=O)c1cccs1 (configuration not stated)	50.2*	.	-2.5
Cc1cc(C)c2cc3c(cc2n1)CCN3CC(O)CO (configuration not stated)	-2.6	.	187.5*
O=C(CCl)Nc1cc([N+](=O)[O-])ccc1Cl	-2.4	51.6*	-6.0
C=CCOCC(O)CN(Cc1ccc(F)cc1)Cc1cccc(OC)c1 (configuration not stated)	-9.8	-3.9	22.4
Cc1ccc2c(c1)CCCN2CC(=O)N(CCC(N)=O)c1ccccc1	2.6	3.2	100.1*
Cc1ccc(S(=O)(=O)NC(=O)c2c(C)cc3n2CCn2c(C)ccc2-3)cc1	-6.5	.	35.7
N=C1/C(=C/c2cccs2)C(=O)N=C2SC(c3ccccc3)=NN12	56.4*	.	-1.0
COc1ccc(S(=O)(=O)NCC2CCCN(C(=O)CSc3ccccc3)C2)cc1 (configuration not stated)	-6.9	1.3	49.7*!
O=C(O)c1csc(CSc2nnc(Cc3ccccc3)n2-c2cccc(C(F)(F)F)c2)n1	1.0	-0.2	55.2*
COC(=O)Cn1c(=O)c2c(nc3n(CC4CCCO4)c(C)cn23)n(C)c1=O (configuration not stated)	-5.1	.	-5.6
CCOc1cc(/C=C2\C(=N)N3N=CSC3=NC2=O)cc(Br)c1OC(=O)c1ccccc1	2.4	.	73.6*
COc1ccc2c(c1)C1(SC(C)(C)CN1C(=O)NC1CCCCC1)C(=O)N2 (configuration not stated)	-7.5	-6.4	4.4
COc1ccc(Cl)cc1NC(=O)/C(C#N)=C/c1coc2ccc(C)cc2c1=O	11.2	.	49.6*
COc1ccc(C(C)NS(=O)(=O)c2ccc(Cl)cc2C(F)(F)F)cc1F (configuration not stated)	2.2	.	107.5*
Clc1ccc(C2=Nc3ncnn3C(c3ccc(Cl)cc3)C2)cc1 (configuration not stated)	-7.2	.	8.5
CC(C)N=C(N)N=C(N)Nc1ccc(Cl)cc1	-3.8	.	5.6
C=c1[nH]n(-c2ccccc2)c(=O)c1=CC=C1N(C)c2ccccc2C1(C)C	-8.6	.	19.0
SMILES	hcGAS lum	mcGAS lum	NPYLR7 ag
Clc1c(-c2nnco2)sc2ccccc12	0.6	.	-1.8
CCOCCCN1C(=O)C(=Cc2ccccc2O)NC1=S	0.8	.	119.6*
CSc1ccc(C2CC(c3ccc(Cl)cc3)=Nc3ncnn32)cc1 (configuration not stated)	-10.6	.	92.4*
O=C(CCl)Nc1ccc(Cl)cc1[N+](=O)[O-]	-4.9	13.6	-1.2
CC(Cn1ccnc1)NC(=O)c1ccccc1N(C)C(=O)c1cccs1 (configuration not stated)	-2.4	.	4.7
O=c1c(O)c(-c2ccccc2)oc2cccc(O)c12	-2.1	.	1.0
O=C1NC(=S)SC1=Cc1ccc(F)c(F)c1	12.5	36.4	5.9
COCCNc1nc(-c2cccc(Br)c2)nc2ccccc12	15.2	-2.1	2.8
C=CCN1C(=O)/C(=C\c2ccc(N(C)C)cc2)SC1=S	-6.8	-6.9	7.4
COc1cc(C=NNC(=O)c2ccccc2O)cc(Br)c1O	0.2	.	0.1
COc1ccc2c(c1)CCc1c(-c3ccc(C(=O)NCCCN(C)c4ccccc4)cc3)n[nH]c1-2	-1.8	-5.2	21.1
COc1cc(/C=C(\C#N)C(=O)c2ccc(O)c(O)c2)cc(I)c1O	12.6	27.9	191.0*
O=C(O)c1ccc([C@@H]2Nc3ccc(I)cc3[C@@H]3C=CC[C@@H]32)cc1	28.4	70.9*	10.3
CN1C(=CC(=O)C(F)(F)F)Sc2ccccc21	-10.5	-6.3	2.8
CCCNc1nc2ccccn2c(=O)c1C=C1SC(=S)N(CC(C)C)C1=O	-13.0	.	1.8
CNN=Cc1cc(Br)cc(Br)c1O	10.9	12.7	25.5
